Drawing on PubChem BioAssay, this text covers composite z-score and z-score for five molecules.

Assay [1] is described as follows: small molecules captured by biotinylated probe aFSTL3 – biochemical, small-molecule microarray, fluorescence 635/667, stem cell growth factor project, primary screen (AID 1064).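 Note: measures binding of the biotinylated anti-FSTL3 antibody to printed compounds.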 The conditions noted are these: higher = more signal.
Assay [2] is described as follows: binders from COS7 lysate, DM2A8 probe, primary screen, torsin A project, cell lysate, small-molecule microarray, fluorescence 635/667 (AID 1065). The settings on record: higher = more signal, COS7 lysate expressing mutant human TOR1A.
Assay [3] is described as follows: small molecules captured by biotinylated probe aFGF2 – biochemical, small-molecule microarray, fluorescence 635/667, stem cell growth factor project, primary screen (AID 1067).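 Note: measures binding of biotinylated aFGF2 protein to printed compounds on slides; z-score merges feature fluorescence and signal-to-noise across triplicate slides.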 The conditions noted are these: higher = more signal.
A short description of assay [4]: small molecules captured by biotinylated probe aFGF10 – biochemical, small-molecule microarray, fluorescence 635/667, stem cell growth factor project, primary screen (AID 1071).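 Note: score merges 667 nm spot intensity and signal to noise from triplicate slides.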 The settings on record: higher = more signal.
The target of assay [5] is Neurogenic locus notch homolog protein 2 (Homo sapiens) (UniProt Q04721). As to the kind of experiment: small molecules binding Notch2 protein – biochemical, small-molecule microarray, 635 nm fluorescence, stem cell growth factors, primary screen (AID 1073). The conditions noted are these: higher = more signal.
The target of assay [6] is Pro-neuregulin-1, membrane-bound isoform (Homo sapiens) (UniProt Q02297). As to the kind of experiment: small molecules binding neuregulin-1 protein – biochemical, small-molecule microarray, fluorescence 635/667, psychiatric disease protein project, primary screen (AID 1075).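 Note: score combines 667 nm spot fluorescence with signal to noise.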 The settings on record: NRG1 binding, 635 nm fluorescence, higher = more signal.
Assay [7] has as its system Neuregulin-1 EGF-like domain. Nature of the assay: small molecules binding NRG1 EGF domain – biochemical, small-molecule microarray, 635 nm fluorescence, primary screen (AID 1081).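 Note: binding of the protein to compounds printed on small-molecule microarray slides.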 The conditions noted are these: higher = more signal.
Assay [8] is described as follows: FRG1 expression reporter modulators in myotubes – cell-based, C2C12 myotubes, firefly/Renilla luciferase, luminescence, FRG1 inhibition for FSHD, primary screen (AID 1084). The conditions noted are these: FRG1 promoter luciferase, higher = more signal, called active from +8 up or from −8 down.
The nature of assay [9]: small molecules captured by biotinylated probe aFST – biochemical, small-molecule microarray, fluorescence 635/667, stem cell growth factor project, primary screen (AID 1086).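 Note: score merges 667 nm fluorescence with signal-to-noise of each printed compound spot.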 The settings on record: higher = more signal.
Assay [10] is described as follows: binders of probe aHhip on microarray, primary screen, stem cell growth factor project, biochemical, small-molecule microarray, fluorescence 635/667 (AID 1087).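 Note: score merges spot fluorescence at 667nm with spot signal to noise ratio.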 The conditions noted are these: higher = more signal.
The subject of assay [11] is PRMT1 (protein arginine N-methyltransferase 1). Nature of the assay: small molecules binding arginine methyltransferase PRMT1 – biochemical, small-molecule microarray, 635 nm fluorescence, primary screen (AID 1088).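 Note: binding of Prmt1 protein to compounds spotted on small-molecule microarray slides.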 The settings on record: higher = more signal.
Assay [12] is described as follows: growth effects on S. cerevisiae YJM789 – YJM789 clinical isolate, OD600, 24 h, basal, primary screen (AID 1089).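 Note: growth of clinical yeast isolate S. cerevisiae YJM 789 seeded 1000 cells per well; test concentration not given here.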 The conditions noted are these: higher = more signal, called active from +8 up or from −8 down.
A short description of assay [13]: S. pombe growth modifiers, basal conditions – strain 972, OD600, 24 h, no modulator, primary screen (AID 1090).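 Note: basal condition with compound alone and no growth modifier present; test concentration not given here.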 The conditions noted are these: S. pombe 972 growth, higher = more signal, called active from +8 up or from −8 down.
The nature of assay [14]: budding yeast growth modifiers under rapamycin – strain BY4716, OD600, 96 h, primary screen (AID 1091). Note: test concentration not given here. The conditions noted are these: S. cerevisiae BY4716 + rapamycin, higher = more signal, called active from +8 up or from −8 down.
For assay [15], the target named is Torsin-1A-interacting protein 2 (Homo sapiens) (UniProt Q8NFQ8). Nature of the assay: small molecules binding lysate-expressed LULL1 – cell lysate, human LULL1 lysate, 635/667 nm fluorescence, primary screen (AID 1092).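 Note: score merges per-feature 667 nm fluorescence with signal-to-noise.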 The settings on record: small-molecule microarray, hLULL1 lysate binding, 635 nm fluorescence; higher = more signal.
Assay [16] is described as follows: optical density change of DRC41 E. coli – strain DRC41, OD650, 24 h, E. coli filamentation project, primary screen (AID 1093).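 Note: MC1000 strain lacking acrAB efflux and sulA so SOS filamentation is blocked; test concentration not given here.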 The conditions noted are these: E. coli DRC41 growth, higher = more signal, called active from +8 up or from −8 down.
Assay [17] is described as follows: probe aLefty2 binding to arrayed compounds – biochemical, biotinylated probe, 635/667 nm fluorescence, primary screen (AID 1094).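 Note: score merges spot fluorescence near 667 nm with spot signal-to-noise ratio.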 The settings on record: small-molecule microarray, higher = more signal.
For assay [18], the system named is Noggin (protein binding on small-molecule microarray). Nature of the assay: small molecules binding Noggin protein – biochemical, 635/667 nm fluorescence, primary screen (AID 1095).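 Note: score merges 667 nm feature fluorescence with signal to noise over triplicate slides.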 The settings on record: 635 nm fluorescence, higher = more signal.
For assay [19], the target named is Neurogenic locus notch homolog protein 3 (Homo sapiens) (UniProt Q9UM47). Nature of the assay: small molecules binding NOTCH3 protein – biochemical, 635/667 nm fluorescence, primary screen (AID 1096). The conditions noted are these: small-molecule microarray, 635 nm fluorescence, higher = more signal.
Assay [20] can be described thus: probe aEGFR binding to arrayed compounds – biochemical, biotinylated probe, 635/667 nm fluorescence, primary screen (AID 1097).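 Note: probe is a biotinylated anti-EGFR antibody binding compounds printed on slides; score combines fluorescence near 667 nm and signal to noise of each spot.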 The conditions noted are these: small-molecule microarray, higher = more signal.

Calls of active or inactive are those of the source.

Chain of Pro-neuregulin-1, membrane-bound isoform (Homo sapiens) (Q02297 whole entry, looked up, the tested form may be a part, canonical isoform): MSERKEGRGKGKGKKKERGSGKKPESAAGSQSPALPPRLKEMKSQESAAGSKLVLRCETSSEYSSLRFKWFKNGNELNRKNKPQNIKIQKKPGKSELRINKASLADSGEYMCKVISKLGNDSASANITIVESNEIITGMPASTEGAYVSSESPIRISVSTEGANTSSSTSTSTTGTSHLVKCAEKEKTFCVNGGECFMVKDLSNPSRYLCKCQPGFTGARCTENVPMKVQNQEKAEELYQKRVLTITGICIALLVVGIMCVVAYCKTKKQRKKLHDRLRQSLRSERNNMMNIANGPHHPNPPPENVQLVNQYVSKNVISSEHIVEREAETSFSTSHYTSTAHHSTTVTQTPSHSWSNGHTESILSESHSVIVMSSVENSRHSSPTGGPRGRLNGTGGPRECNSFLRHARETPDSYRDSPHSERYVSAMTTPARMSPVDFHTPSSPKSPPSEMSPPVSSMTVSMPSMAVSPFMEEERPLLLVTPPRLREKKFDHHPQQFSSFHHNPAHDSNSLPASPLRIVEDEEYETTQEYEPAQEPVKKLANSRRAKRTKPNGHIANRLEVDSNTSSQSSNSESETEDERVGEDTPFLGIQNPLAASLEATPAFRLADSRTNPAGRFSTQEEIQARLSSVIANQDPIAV
Chain of Torsin-1A-interacting protein 2 (Homo sapiens) (Q8NFQ8 whole entry, looked up): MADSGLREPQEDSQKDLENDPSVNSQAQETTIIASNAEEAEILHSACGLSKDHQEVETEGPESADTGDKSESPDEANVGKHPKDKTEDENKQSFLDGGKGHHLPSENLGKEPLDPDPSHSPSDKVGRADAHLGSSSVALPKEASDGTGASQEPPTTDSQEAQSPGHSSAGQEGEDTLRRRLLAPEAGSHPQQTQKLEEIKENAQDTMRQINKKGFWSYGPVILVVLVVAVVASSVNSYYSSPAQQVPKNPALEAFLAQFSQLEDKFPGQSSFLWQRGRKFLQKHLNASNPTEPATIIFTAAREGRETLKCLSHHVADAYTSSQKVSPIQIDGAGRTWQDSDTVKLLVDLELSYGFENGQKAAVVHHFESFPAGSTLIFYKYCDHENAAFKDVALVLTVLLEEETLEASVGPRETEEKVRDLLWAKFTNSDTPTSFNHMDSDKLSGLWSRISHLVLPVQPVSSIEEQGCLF
Chain of Neurogenic locus notch homolog protein 2 (Homo sapiens) (Q04721 whole entry, looked up, canonical isoform): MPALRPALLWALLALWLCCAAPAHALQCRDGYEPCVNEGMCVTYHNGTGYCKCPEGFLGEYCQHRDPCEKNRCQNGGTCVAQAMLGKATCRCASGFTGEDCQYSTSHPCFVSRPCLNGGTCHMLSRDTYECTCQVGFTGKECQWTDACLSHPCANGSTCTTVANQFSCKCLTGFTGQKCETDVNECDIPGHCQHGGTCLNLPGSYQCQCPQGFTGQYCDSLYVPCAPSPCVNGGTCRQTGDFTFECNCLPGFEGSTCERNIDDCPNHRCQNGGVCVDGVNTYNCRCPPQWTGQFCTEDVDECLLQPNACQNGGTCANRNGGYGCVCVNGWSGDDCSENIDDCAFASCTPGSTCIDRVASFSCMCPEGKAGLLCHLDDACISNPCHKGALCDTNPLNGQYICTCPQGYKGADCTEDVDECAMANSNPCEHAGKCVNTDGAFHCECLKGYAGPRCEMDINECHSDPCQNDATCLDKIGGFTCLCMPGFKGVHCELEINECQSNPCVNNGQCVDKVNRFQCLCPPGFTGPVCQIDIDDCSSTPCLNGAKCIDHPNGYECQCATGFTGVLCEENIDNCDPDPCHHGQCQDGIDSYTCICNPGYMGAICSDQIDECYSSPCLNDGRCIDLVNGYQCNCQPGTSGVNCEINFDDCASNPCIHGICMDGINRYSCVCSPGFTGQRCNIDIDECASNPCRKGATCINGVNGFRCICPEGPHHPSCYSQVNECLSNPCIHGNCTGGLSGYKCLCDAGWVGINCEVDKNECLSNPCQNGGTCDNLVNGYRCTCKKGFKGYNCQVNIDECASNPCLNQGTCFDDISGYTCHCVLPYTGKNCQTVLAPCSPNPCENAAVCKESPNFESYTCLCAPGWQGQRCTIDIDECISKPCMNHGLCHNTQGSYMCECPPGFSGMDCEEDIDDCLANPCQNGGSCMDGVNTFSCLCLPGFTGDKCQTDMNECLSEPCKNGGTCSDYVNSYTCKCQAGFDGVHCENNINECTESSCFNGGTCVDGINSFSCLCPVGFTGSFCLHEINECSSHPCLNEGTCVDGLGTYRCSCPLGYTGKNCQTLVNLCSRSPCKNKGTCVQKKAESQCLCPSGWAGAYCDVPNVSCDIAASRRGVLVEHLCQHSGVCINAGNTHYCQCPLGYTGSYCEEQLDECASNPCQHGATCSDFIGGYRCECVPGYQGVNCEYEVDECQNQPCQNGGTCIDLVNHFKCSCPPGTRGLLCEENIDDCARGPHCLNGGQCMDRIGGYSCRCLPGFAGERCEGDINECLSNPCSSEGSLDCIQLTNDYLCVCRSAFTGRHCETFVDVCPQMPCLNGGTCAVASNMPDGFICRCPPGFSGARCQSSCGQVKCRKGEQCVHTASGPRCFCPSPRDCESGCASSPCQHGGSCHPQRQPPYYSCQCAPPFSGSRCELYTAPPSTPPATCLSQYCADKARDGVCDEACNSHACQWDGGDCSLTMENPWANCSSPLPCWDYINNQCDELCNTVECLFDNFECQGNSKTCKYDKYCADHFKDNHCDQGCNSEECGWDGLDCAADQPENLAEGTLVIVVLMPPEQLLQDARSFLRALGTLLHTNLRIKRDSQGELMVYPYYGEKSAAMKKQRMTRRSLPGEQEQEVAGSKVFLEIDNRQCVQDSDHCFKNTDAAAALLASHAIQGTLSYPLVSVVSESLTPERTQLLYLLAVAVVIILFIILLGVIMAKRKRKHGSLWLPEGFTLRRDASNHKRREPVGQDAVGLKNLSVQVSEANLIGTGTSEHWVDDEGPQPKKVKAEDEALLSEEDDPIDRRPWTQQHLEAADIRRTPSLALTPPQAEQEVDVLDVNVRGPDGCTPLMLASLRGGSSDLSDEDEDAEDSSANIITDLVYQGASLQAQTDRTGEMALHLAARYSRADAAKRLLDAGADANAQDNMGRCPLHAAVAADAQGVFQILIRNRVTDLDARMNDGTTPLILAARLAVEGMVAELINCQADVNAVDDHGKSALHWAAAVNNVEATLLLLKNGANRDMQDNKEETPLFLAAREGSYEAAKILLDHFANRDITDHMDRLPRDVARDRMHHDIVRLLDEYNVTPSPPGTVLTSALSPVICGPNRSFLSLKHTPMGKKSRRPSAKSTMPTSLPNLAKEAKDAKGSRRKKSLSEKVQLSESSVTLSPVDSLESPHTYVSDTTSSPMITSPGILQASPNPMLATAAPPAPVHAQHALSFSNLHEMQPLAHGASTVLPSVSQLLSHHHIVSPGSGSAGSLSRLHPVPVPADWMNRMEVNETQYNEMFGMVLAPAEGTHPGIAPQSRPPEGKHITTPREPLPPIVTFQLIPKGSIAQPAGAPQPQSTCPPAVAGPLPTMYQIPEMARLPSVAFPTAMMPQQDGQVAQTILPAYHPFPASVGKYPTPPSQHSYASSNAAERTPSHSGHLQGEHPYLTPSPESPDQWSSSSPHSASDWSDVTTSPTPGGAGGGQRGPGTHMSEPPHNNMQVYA

For the molecule `Cc1cc2c(nc1C)CCCN2CC(C)ON=C1[C@H]2CCn3c(=O)n(-c4ccccc4)c(=O)n3[C@H]2[C@H](O)[C@@H]2O[C@H]12` (stereo not given in full), the composite z-score in assay [1] is -0.335; in assay [2], 0.533; in [3], 0.0477; in [4] it was 0.73; in assay [5], 0.36; in assay [6] it was 0.0785. In addition, the composite z-score in assay [7] is 1.1; in [9], 0.265; in [10], -0.194; in [11] it was 1.51; in [15], 1.42; in assay [17], -0.138. For the same molecule, the composite z-score is 0.725 in [18], 1.01 in [19] and -0.0141 in assay [20]. The z-score in assay [8] was -0.325 (inactive); in [12], -0.706 (inactive); in assay [13] it was -0.829 (inactive); in assay [14], -0.115 (inactive); in assay [16], -0.414 (inactive).
Regarding `CCN(CC)c1ccc(N2CC=CC34O[C@@H]5/C=C\CCC(C)OC(=O)C5[C@H]3C(=O)N(CCCO)[C@@H]4C2=O)cc1` (stereo not given in full), the composite z-score in assay [1] was 0.678; in [2], 0.215; in [3], -0.0766; in assay [4], 0.408; in assay [5], -0.659; in [6], 0.63. Besides, the composite z-score in assay [7] was 1.58; in assay [9], -0.444; in assay [10], -0.0237; in assay [11] it was -1; in assay [15], 0.964; in [17], -0.143. Further, the figures for the composite z-score in assay [18], in assay [19] and in assay [20] were -0.686, -0.397 and -0.27, respectively. In addition, the z-score in [8] was 0.957 (inactive); in assay [12], 0.664 (inactive); in assay [13] it was -0.0895 (inactive); in assay [14], 0.928 (inactive); in assay [16] it was 0.0591 (inactive).
Regarding `COC(=O)C1=C(C)N(Cc2ccccc2)[C@]23O[C@](C(=O)OC)(C(=O)N2[C@@H]1c1ccccc1)[C@H]1CCOC(=O)[C@H]13`, the composite z-score in [1] was -0.602; in assay [2], 0.601; in [3], -0.0956; in assay [4] it was 0.649; in assay [5], 0.783; in [6], -0.146. Further, the composite z-score in assay [7] was 0.815; in assay [9] it was 0.0592; in assay [10] it was -0.0645; in [11], 0.33; in [15] it was 0.257; in [17] it was -0.0638. Moreover, the composite z-score is 0.648 in assay [18], 1.07 in [19] and -0.0152 in assay [20]. In addition, the z-score in assay [8] is -0.203 (inactive); in assay [12], 0.828 (inactive); in assay [13] it was 0.494 (inactive); in [14] it was 1.71 (inactive); in assay [16], 0.308 (inactive).
On to `CC(=O)C[C@H](O)[C@@H](NC(=O)OC(C)(C)C)C(C)C`, for which the composite z-score in [1] is -0.475; in assay [2] it was -0.627; in assay [3] it was -0.129; in assay [4] it was -0.328; in assay [5], -0.453; in [6], -0.759. Moreover, the composite z-score in assay [7] is -0.996; in [9] it was -0.126; in [10], -0.0668; in assay [11] it was -0.402; in assay [15] it was -1.18; in assay [17], -0.214. Further, the figures for the composite z-score in assay [18], in [19] and in [20] were -0.198, -0.0052 and -0.171, respectively. In addition, the z-score in assay [8] is 0.178 (inactive); in [12] it was -0.498 (inactive); in [13] it was -0.644 (inactive); in assay [14] it was 0.0836 (inactive); in assay [16], -0.972 (inactive).
Consider `O=C1[C@H]2[C@H]3[C@H](O)[C@H](O)CC(=NO[C@@H]4O[C@H](CO)[C@@H](O)[C@H](O)[C@H]4O)[C@@H]3CC[C@H]2C(=O)N1c1ccc(F)cc1F`, for which the composite z-score is -0.383 in assay [1]; 1.17 in [2]; -0.125 in [3]; 0.442 in [4]; 0.482 in [5]; -0.141 in assay [6]. The composite z-score in assay [7] was 0.386; in assay [9], 0.0076; in [10], 0.2; in assay [11] it was -0.841; in assay [15], 0.245; in assay [17], -0.119. For the same molecule, the composite z-score in [18] was 0.575; in [19], 0.79; in [20], -0.113. Moreover, the z-score in [8] is 1.06 (inactive); in assay [12] it was -1.24 (inactive); in [13], -0.114 (inactive); in assay [14], -1.29 (inactive); in assay [16], 0.645 (inactive).
